High-throughput results deposited in PubChem BioAssay by National Center for Advancing Translational Sciences (NCATS).
Hits are enriched below; roughly 19% of the tested compounds scored in any of these assays.
IL-1B inflam inh = inhibitors of inflammasome signaling (IL-1 beta secretion); AID 743279; THP-1 LPS/ATP IL-1B secretion, AlphaLISA, 16 h; hits give low values; activity change, % at 57.5 µM; actives 4.7% (n = 360,000); in the data active = activity change below about -50%; inconclusive = mostly about -30% to -49%
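THP-1 cells pretreated 1 hr with compounds (up to 57.5 uM final), then stimulated with LPS (250 ng/mL final) plus ATP (1.25 mM final); secreted IL-1B measured by AlphaLISA after 16 hr, decreased signal indicating inhibition.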
DT40 TDP1 no CPT = qHTS for Inhibitors of human tyrosyl-DNA phosphodiesterase 1 (TDP1): qHTS in cells in absence of CPT. Potency, µM (series often up to 46.2 µM), for the others: at the top dose activity change, negative = growth inhibition, most hits filed as inhibitors. DT40 Tdp1-/- hTDP1 cells, no CPT, ATP luminescence, 48 h. actives 15% (n = 420,000); also: potency is read from the fitted curve at half-maximal effect; nearly all actives have a fitted effect of over 55% in size
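Luminescent ATP content (CellTiter-Glo) served as the growth readout. Knockout chicken DT40 cells expressing human TDP1 were exposed to compounds without camptothecin for a minimum 48 hr at 37 °C.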
HT1080 IDH1KD tx = HT-1080 IDH1 knockdown cell toxicity (counter line). HT-1080 IDH1 knockdown viability, ATP luminescence, 48 h. Potency, µM (highest dose often 46.1 µM), without a hit: at the top dose activity, negative = toxicity, most hits filed as cytotoxic. actives 2% (n = 360,000);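 also: potency is read from the fitted curve at half-maximal effect; 0% = DMSO wells and -100% = cell-free medium wells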
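Cytotoxicity counter-line: IDH1KD HT-1080, 48 h, CellTiter-Glo. Curves classed by r2, magnitude and activity.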
HT1080-NT tox = kills 2HG-producing HT-1080-NT fibrosarcoma cells; HT-1080-NT fibrosarcoma viability, CellTiter-Glo ATP luminescence, 48 h; Potency, µM (doses to about 46.1 µM), for inactives: at the highest dose activity, negative = less viability, usual class: cytotoxic; actives 1.6% (n = 360,000); AID 686970;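 also: NT is the 2HG producing partner of a matched IDH1 knockdown line; potency is read from the fitted curve at half-maximal effect; 0% = DMSO-treated cells and -100% = media-only wells without cells; nearly all actives have a fitted effect of over 55% in size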
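HT-1080-NT; 750 cells/well; 5% FBS RPMI; 48 h compound, 37 degrees C; CellTiter-Glo luminescence; curve fitting and curve-class assignment.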
DT40 TDP1 CPT = DT40-hTDP1 cell growth loss with CPT; chicken DT40 Tdp1-/-;hTDP1 cells + 20 nM CPT, ATP luminescence, 48 h; Potency, µM (series often up to 46.2 µM), inactives show at the highest dose activity change, negative = growth inhibition, most hits filed as inhibitors; actives 12% (n = 420,000); also: potency is read from the fitted curve at half-maximal effect; nearly all actives have a fitted effect of over 55% in size
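Chicken DT40 Tdp1-/- cells stably complemented with human TDP1 were seeded at 400 cells/well in medium containing 20 nM camptothecin, exposed to pin-transferred compounds, and grown at 37 °C for at least 48 hr. Viability was read as ATP luminescence.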
The depositor's hits bear a star; u = inconclusive; x = not tested or not shown; ! = not active in a repeat. Unless noted, calls follow the shape of the dose curve; as a rule, active = well fitted curve in the direction sought with a large enough effect; inconclusive = small, poorly fitted or top-dose-only effect, or another doubt; inactive = no such curve, though single readings can be large; an effect the other way counts as inactive or inconclusive. Unless noted, % is scaled to controls: 0 for no effect and ±100 for the full control effect.

SMILES	IL-1B inflam inh	DT40 TDP1 no CPT	HT1080 IDH1KD tx	HT1080-NT tox	DT40 TDP1 CPT
COc1cc(CNc2ccc(O)cc2)cc(Br)c1OCc1ccccc1F	-1	u	u	u	16µM*
CS(=O)(=O)c1ccc(C(=O)OCc2nnc(-c3ccc(Cl)cc3)o2)cc1[N+](=O)[O-]	-77*	4.6µM*	18µM*	u	3.3µM*
COc1cccc(C2=C(C(C)=O)Sc3nnc(C4CCCCC4)n3N2C(C)=O)c1	x	12µM*	x	x	7.3µM*
CCOc1ccc(NC(=O)c2ccc(NS(=O)(=O)c3cccs3)cc2)cc1	-17	u	-12%	-5%	-26%
CCCCC[n+]1ccn(-c2nc3ccccc3nc2[N-]S(=O)(=O)c2ccc(C)cc2)c1	5	-5%	5%	3%	-2%
CCOC(=O)CNc1nc(Cl)nc(Nc2ccc(C)cc2)n1	-11	u	4%	-7%	2%
CCC(C(=O)Nc1ccc(C(C)C)cc1)n1nc(C)n2c(cc3cc(C)ccc32)c1=O (stereo not given)	x	u	x	x	23µM*
C#C[C@]1(OC(C)=O)CCC2C3CCC4=CC(=O)CCC4C3CC[C@]21C (stereo not given in full)	x	16µM*	x	x	0.21µM*
CC1CCN(S(=O)(=O)c2ccc(C(=O)Nc3nnc(-c4ccncc4)o3)cc2)CC1	37	u	u	u	u
O=[N+]([O-])c1cc(S(=O)(=O)Nc2ccccc2)ccc1N1CCN(c2ccccc2)CC1	-64*	u	u	u	u
OCCN(CCO)CC(O)COc1ccc(C23CC4CC(CC(C4)C2)C3)cc1 (stereo not given)	u	7.3µM*	4%	-7%	7.3µM*
COc1cccc(OCC(=O)Nc2nnc3n2CCS3)c1	x	-1%	x	x	-19%
NC(c1csc(Nc2ccc(C(=O)NCCCO)cn2)n1)C1CCCCC1 (stereo not given)	-15	u	u	-5%	-44%
CCC/C=N/NC(=O)c1cc(-c2ccccc2)nc2ccccc12	22	u	-12%	1%	-10%
COc1cccc(/C=C2\CCc3ccccc3C2=O)c1	-6	u	u	u	u
Cc1ccccc1-c1nc(-c2ccc(NC(=O)c3ccc4c(c3)OCO4)cc2)no1	-3	u	u	u	u
C#CCOCCOCCOCCNc1nc(N2CCN(C(=O)[C@H](CC(N)=O)n3cc(C(N)[C@@H](C)CC)nn3)CC2)nc(N2CCN(C(=O)[C@H](CCC(=O)O)n3cc([C@@H](N)CCCCN)nn3)CC2)n1 (stereo not given in full)	14	3%	16%	10%	0%
CCOc1ccc(NS(=O)(=O)c2cc(NC(=O)c3ccc(C)cc3)ccc2Cl)cc1	-3	2.6µM*	3.7µM*	2.3µM*	3.7µM*
COc1ccc(-c2c(-c3ccc4c(c3)OCO4)noc2C)cn1	-3	11µM*!	-11%	-9%	u
COCCCNC(=O)CSC1=Nc2ccccc2C2=NC(CCC(=O)NCc3ccccc3OC)C(=O)N12 (stereo not given)	x	18µM*	x	x	16µM*
CN1CCN(S(=O)(=O)c2ccc(NC(=O)c3ccccc3Cl)cc2)CC1	2	-1%	0%	-4%	12%
Nn1c(Cc2cccc3ccccc23)nnc1SCn1nnc2ccccc2c1=O	2	-14%	-2%	2%	-1%
CS(=O)(=O)NCCNc1ccc(Cl)cc1[N+](=O)[O-]	-16	u	-1%	0%	-4%
CCCc1c(C)nc(N2CCN(c3ccc(F)cc3)CC2)[nH]c1=O	8	u	4%	3%	u
CCC(Sc1nnc(-c2ccc(C)c(Cl)c2)n1CC)C(=O)Nc1nccs1 (stereo not given)	-2	15µM*	-25%	-4%	18µM*
SMILES	IL-1B inflam inh	DT40 TDP1 no CPT	HT1080 IDH1KD tx	HT1080-NT tox	DT40 TDP1 CPT
CSCCNC(=O)C1(C)CCN1C(=O)CCc1ccccc1 (stereo not given)	20	1%	21%	30%	-13%
O=C(O)CCNc1nc(-c2ccccc2)nc2ccccc12	4	u	-1%	-1%	-2%
CCCCSC(=S)NC1CCS(=O)(=O)C1 (stereo not given)	-98*	12µM*	u	-29%	9.2µM*
COc1cccc(-c2ccc(O)c(CNCc3cccc4ccccc34)c2)n1	x	-19%	x	x	-6%
Cc1ccc(C(C#N)c2ccc3c(C(F)(F)F)cc(C(F)(F)F)nc3n2)cc1 (stereo not given)	u	18µM*	4%	12%	26µM*
COc1ccc(NC(=O)C[C@H]2C(=O)N(Cc3cccnc3)C[C@@H]2Cc2ccccc2)cc1	-10	-22%	1%	-1%	-18%
Cc1cc(C(C)(C)C)ccc1OCCn1ccnc1	29	u	-3%	-3%	u
CC(C)(C)OC(=O)NCCCC[C@H](NC(=O)c1[nH]cnc1C(=O)Nc1ccc(CNC(=O)OC(C)(C)C)cc1)C(=O)OC(C)(C)C	0	4.6µM*	u	u	5.8µM*
Cc1cc(Br)ccc1NC(=O)c1sc2ncnc(N3CCN(c4ccccn4)CC3)c2c1C	-77*	2.6µM*	8%	12%	10µM*
COc1ccc(CCNc2ncnc3c2c(-c2ccccc2)cn3-c2cccc(Cl)c2)cc1OC	x	9.2µM*	x	x	7.3µM*
COc1ccc(-c2nnc(SCc3nc4ccccc4c(=O)[nH]3)o2)cc1	13	1%	10%	13%	-25%
Cc1cnc(C(=O)NC2CC(C)(C)Cc3c2cnn3-c2cccc(F)c2)cn1 (stereo not given)	-2	u	-5%	2%	u
COc1ccc(N(CC(=O)NCCSC2CCCCC2)S(C)(=O)=O)c(OC)c1	-4	-22%	8%	13%	u
CCN(CC)c1ccc(C(=O)OCC(=O)NCC2CCCO2)cc1 (stereo not given)	-14	2%	6%	3%	-15%
O[C@H]1C[C@H](c2ccccc2)N(CC2CCCCC2)C[C@@H]1n1cc(C2CC2)nn1	-25	7.3µM*	u	u	10µM*
